We go through 40 molecules from PubChem BioAssay (NCATS).

“And” between values parts separate entries of the source, which are not always exact repeats. Identical values can stand only once. Inconclusive results are not listed. A number with no mark means an inactive call. The source made the active and inactive calls. The call rests on the fitted dose curve; in most records, active means well fitted cell-killing curve with a large enough effect; inconclusive means small, poorly fitted or top-dose-only effect; inactive means no such curve, though single readings can be large or run the other way.
Potency means the concentration at half of the fitted maximal effect.

A short description of the assay: qHTS of pediatric cancer cell lines to identify multiple opportunities for drug repurposing: Primary screen for NB1643 cells (AID 1347099). Further: nearly all actives have a fitted effect of over 50% in size. To be noted: NB1643 neuroblastoma viability, CellTiter-Glo luminescence, 48 h; series mostly up to 46 µM; activity change, negative = cytotoxic: at the top concentration. An excerpt:
Drug repurposing or repositioning has been offered as a strategy for drug development in oncology programs. This approach has special potential for childhood cancers and other rare or orphan diseases, where the expected return on new drug development has been a disincentive to pharmaceuticals. […] In this project we exploit the poly-pharmacology of drugs to discover new indications via phenotypic screening of a panel of 19 well-characterized cell lines derived from solid tumors seen in children and adolescents. The goal is to identify approved drugs with previously unrecognized anticancer properties that has the potential to reveal new mechanisms and biological processes involved in carcinogenesis or drug resistance. We employed a titration-based paradigm (quantitative high-throughput screening or qHTS), where all compounds were tested at multiple concentrations for their effect on cell viability. Concentration-response curves (CRCs) were derived directly from the primary screen, and both potency and efficacy values were used to identify compounds with robust bioactivity profiles. We screened the NIH Chemical Genomics Center (NCGC) Pharmaceutical Collection (NPC) and Mechanism Interrogation Plate (MIPE) small molecule collections of approved and investigational compounds against these cell lines; and measured metabolically active cells after 48 hours of compound treatment as a proxy for cell viability. […] Assay Submitter: Nathalia J. Martinez, National Center for Advancing Translational Sciences, National Institutes of Health, Rockville, MD, USA; email: natalia.martinez@nih.gov Shen, M et al. Quantitative high-throughput phenotypic screening of pediatric cancer cell lines identifies multiple opportunities for drug repurposing. Oncotarget 2017 Dec 19;9(4):4758-4772. PMID 29435139.
The cells were obtained from University of North Carolina (UNC), Pediatric Preclinical Testing Program (PPT), and Coriell Institute (CI). qHTS cell viability assay: Cells were assayed in growth media at a density of 500-1,000 cells/well. Five microliters of cells were dispensed into 1,536-well, white, solid-bottom, TC-treated plates (Greiner Bio One) using a multidrop dispenser and incubated at 37 degrees C, 5% CO2, under a humidified atmosphere for 5 hours. Twenty-three nanoliters of compounds and controls (neutral control DMSO or positive control bortezomib at final concentration of 2.3 µM) were subsequently transferred by Kalypsys pintool. For primary screens, the MIPE collection was tested at 11-point dilutions (final concentrations range from 0.78 nM to 46 µM) and the NPC collection at 8-point dilutions (final concentrations range from 0.59 nM to 46 µM). Compounds tested in follow-up screens were assayed at 11-point dilutions. Cells were incubated for 48 hours, followed by addition of 3 µL of CellTiter-Glo (Promega). After a 15 min incubation at room temperature, samples were analyzed for luminescence intensity using a ViewLux High-throughput CCD imager equipped with clear filters.
A general note: qHTS replaces the single test concentration by a dilution series.
As for `CC(C)(C)c1cc(C(=O)O)c(NC(=O)Nc2ccc3[nH]ncc3c2)s1`, the Potency was 23.5 µM (active). `Cc1cccc(Nc2nc(-c3ccncc3)cs2)c1`: the “activity change, negative = cytotoxic” value is -1.25%.

With `OC[C@H]1O[C@@H](Oc2cc(O)cc(C=Cc3ccc(O)cc3)c2)[C@H](O)[C@@H](O)[C@H]1O`, the “activity change, negative = cytotoxic” value was 9.78%. Still for that read-out and setting: with `CC(C)C(C)C=CC(C)C1CCC2C3=CC=C4CC(O)CCC4(C)C3CCC21C` (stereo not given) the figure was 1.6%.

For the molecule `O=C1c2c(O)cc(O)cc2O[C@H](c2cc(O)c(O)c(O)c2)[C@H]1O`, the Potency is 23.5 µM (active). As for `N#CC1(c2ccc(NC(=O)c3cccnc3NCc3ccncc3)cc2)CCCC1`, the “activity change, negative = cytotoxic” value was -5.22%. As to `COC[C@@H](c1ccc(C(F)(F)F)cc1)N1CCN(C2(C)CCN(C(=O)c3c(C)ncnc3C)CC2)C[C@H]1C`, the Potency was 18.7 µM (active).

With `C=C1C(=O)OC(CCCCCCCC)C1C(=O)O` (stereo not given), the “activity change, negative = cytotoxic” value was -13.4%. As for `COc1cc2ncnc(-n3nc(-c4ccccn4)nc3N)c2cc1OC`, the Potency is 4.69 µM (active). The same measure, in the same setting: as for `O=C(O)CCC1CCC(c2cc(F)ccc2F)(S(=O)(=O)c2ccc(Cl)cc2)CC1` (stereo not given), the figure is 2.35 µM (active); as for `COc1ncc(-c2ccc3nccc(-c4ccnnc4)c3c2)cc1NS(=O)(=O)c1ccc(F)cc1F`, 0.0662 µM (active). As for `NC1=N[C@@]2(c3cc(NC(=O)c4ccc(F)cn4)ccc3F)COC[C@@H]2CS1`, the “activity change, negative = cytotoxic” value was -27.2%.

On to `NC1CCC(Nc2nc(Nc3ccc(C(=O)N4CCCCC4)cc3)c3ncn(-c4cccc(F)c4)c3n2)CC1` (stereo not given), for which the “activity change, negative = cytotoxic” value was -5.69%. For the molecule `NC(=O)[C@@H](CCC(F)(F)F)N(Cc1ccc(-c2ncon2)cc1F)S(=O)(=O)c1ccc(Cl)cc1`, the Potency was 23.5 µM (active). Regarding `CCCNC(=O)NS(=O)(=O)c1ccc(Cl)cc1`, the “activity change, negative = cytotoxic” value was 10.6%. With `c1ccc2c(Cc3c[nH]c4ccccc34)c[nH]c2c1`, the Potency is 4.18 µM (active). On the same count and under the same terms, as for `N#CC(=C(N)Sc1ccccc1N)C(C#N)=C(N)Sc1ccccc1N`, the figure is 20.9 µM (active).

For the molecule `CNC(=O)c1ccc2cc(C3(O)CCn4cncc43)ccc2c1` (stereo not given), the “activity change, negative = cytotoxic” value is 3.76%.

Turning to `CC(=O)Nc1ccc([C@H](C)C(=O)Nc2ncc(C(C)C)s2)cc1`, the Potency was 1.18 µM (active). Turning to `O=c1cc(-c2ccccc2)oc2cc(O)c(O)c(O)c12`, the “activity change, negative = cytotoxic” value was -7.73%. As for `CC1(C)CCC(CN2CCN(c3ccc(C(=O)NS(=O)(=O)c4ccc(NCC5CCOCC5)c([N+](=O)[O-])c4)c(Oc4cnc5[nH]ccc5c4)c3)CC2)=C(c2ccc(Cl)cc2)C1`, the Potency was 0.0418 µM (active). Turning to `CCC(CC)[C@H](NC(C)=O)[C@@H]1[C@H](O)[C@@H](C(=O)O)C[C@@H]1N=C(N)N`, the “activity change, negative = cytotoxic” value is -11.5%. In the case of `O=C(CCCCCCC(=O)Nc1ccccc1)NO`, the Potency is 944 nM (active) and 1.32 µM (active). In the case of `CCOC(CN1C(=O)[C@](CC(=O)Nc2ccc(C)cc2)(NC(=O)Nc2ccc(C)cc2)c2ccccc21)OCC`, the Potency was 16.6 µM (active). Still for that read-out and setting: as for `CO[C@H]1C=CC=C(C)C(=O)NC2=CC(=O)C(NCCN(C)C)=C(C[C@@H](C)C[C@H](OC)[C@@H](O)[C@@H](C)C=C(C)[C@@H]1OC(N)=O)C2=O`, the figure is 0.166 µM (active).

For `CC(C)(C)c1ccc(C(O)CCCN2CCC(C(O)(c3ccccc3)c3ccccc3)CC2)cc1` (stereo not given), the “activity change, negative = cytotoxic” value was 0%. As to `C[C@H](NC(=O)c1sccc1OCc1ccc(Cl)cc1)c1ccccc1`, the Potency was 23.5 µM (active). `O=c1cc(-c2ccccc2)oc2cc(O)cc(O)c12`: the “activity change, negative = cytotoxic” value was 1.51%. Same read-out and setting: with `Cc1ccn(-c2ccc(-c3ncco3)cc2)c(=O)c1-c1ccc2nc(N)ncc2c1` the figure was -23.2%. Turning to `CC1(C)S[C@H]2[C@H](NC(=O)[C@@H](N)c3ccc(O)cc3)C(=O)N2[C@@H]1C(=O)O`, the Potency is 1.18 µM (active). With `CC(=O)O[C@]1(C(C)=O)CC[C@H]2[C@@H]3C=C(Cl)C4=CC(=O)[C@@H]5C[C@@H]5[C@]4(C)[C@H]3CC[C@@]21C`, the “activity change, negative = cytotoxic” value is -11.9%. Turning to `COCCOc1nc(-c2ccc(Cl)c(Cl)c2)n(-c2ccc(NC(=O)CCl)cc2)n1`, the Potency is 16.6 µM (active).

In the case of `CC(C)n1cnc2c(NCCCCCCNC(=O)OC(C)(C)C)nc(NCCO)nc21`, the “activity change, negative = cytotoxic” value is 0.33%. Take `COc1cccc(-c2cc(=O)c3ccccc3o2)c1N`: the Potency is 20.9 µM (active). Same read-out and setting: as for `NS(=O)(=O)c1cccc2c1C(=O)c1cccc(O)c1C2=O`, the figure is 1.05 µM (active). Take `NC(=O)c1cccc(-c2cc(Nc3ccc(OC(F)(F)F)cc3)ncn2)c1`: the “activity change, negative = cytotoxic” value is -5.72%. Consider `COc1ccc(-c2nc(N3CCOCC3)c3sc(CN(C)c4ncc(C(=O)NO)cn4)cc3n2)cn1`, for which the Potency was 0.001 µM (active).

Regarding `CC(=NNC(=S)N1CCC1)c1ccccn1`, the Potency is 0.001 µM (active). Same read-out and setting: as for `O=C(NCc1ccccc1)c1csc(Nc2ccncn2)n1`, the figure is 13.2 µM (active). With `COc1ccc2c(Oc3ccc(NC(=O)c4c(C)n(CC(C)(C)O)n(-c5ccccc5)c4=O)nc3)ccnc2c1`, the “activity change, negative = cytotoxic” value is -21.6%.
